# Measured potencies and affinities stand elsewhere. The source made the active and inactive calls.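 Rule for the calls: active = compounds whose fitted half-maximal growth inhibition concentration is at most twice their top tested dose; inconclusive = flat fit with 30 to 70% inhibition, or poor fit; inactive = the rest.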
# Assay: Dd2 parasite growth inhibition in erythrocytes – SYBR Green, dry powder samples, set 4, dose response (AID 1159572)
# Conditions: P. falciparum Dd2 in erythrocytes, 72 h; series mostly up to 19.5 µM
smiles,measurement,value
COc1ccc2c3c([nH]c2c1)[C@H](CO)N(C(C)=O)CC31CCN(C(=O)Nc2c(C)noc2C)CC1,outcome,inactive
